Sampled rows, rich in hits. Any-hit rate of the full collection: about 27%.
CYP2C19 inhib – blocks human cytochrome P450 2C19 | P33261 | inhibition, % at 5 µM | hit rate 21% among 96,000 | CYP2C19 Supersomes, luciferin-H EGE luminescence, 30 min;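 active = CYP2C19 inhibition above a set limit at 5 µM in the primary screen, cut at about 50% in these data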;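 note: plate controls were negative control wells for no effect and 2.5 mM tranylcypromine positive control for full effect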
CYP2C9 activ – activators of human CYP2C9; P11712; recombinant CYP2C9, luciferin-H conversion, luminescence; stronger effect = higher value; factor 1 = untreated enzyme, 0 = blocked; activation factor at 5 µM; hit rate 1.4% among 96,000;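 active = activation factor of 2 or more for CYP2C9 at a 5 µM dose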;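 note: 0 = sulfaphenazole-blocked wells and 1 = vehicle-only wells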
CYP2C19 activ – increases human CYP2C19 enzyme activity; P33261; recombinant CYP2C19, luciferin-H EGE luminescence; stronger effect = higher value; 0 = fully inhibited enzyme, 1 = untreated enzyme; activation factor at 5 µM; 96,000 tested, under 10 active; AID 1025;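 active = activation factor of at least 2 at 5 µM in the primary screen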;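 note: 0 = wells with 2.5 mM tranylcypromine and 1 = vehicle-only wells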
CYP2C9 inhib – human CYP2C9 inhibition. CYP2C9 Supersomes, luciferin-H conversion, luminescence. inhibition, % at 5 µM. hit rate 20% among 96,000;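 active = blocking of liver enzyme CYP2C9 beyond about 50% at 5 µM, limit read from the data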
Cav32 inh – human Cav3.2 channel inhibition, primary screen; O95180; Cav3.2-expressing cells, Fluo-4 calcium fluorescence FDSS; stronger effect = lower value; B-score at 10 µM; hit rate 4% among 100,000; AID 449739;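 active = single-dose well whose peak fluorescence ratio is a statistical outlier from its plate by either plate-standardised score or position-corrected B-score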
An asterisk follows results filed as active; . = no result given.

SMILES	CYP2C19 inhib	CYP2C9 activ	CYP2C19 activ	CYP2C9 inhib	Cav32 inh
CC(=O)Nc1ccc(S(=O)(=O)n2nc(-c3ccc(C)cc3)nc2N)cc1	50*	1.1	0.5	-5	-0.13
COc1ccc(S(N)(=O)=O)cc1C(=O)NCC1(N2CCCCC2)CCCCC1	1	1.1	1	-7	0.34
O=C(O)CSc1nnc(-c2ccncc2)n1C1CCCCC1	-3	1.2	1	-18	0.67
O=C(O)c1cc(-c2ccncc2)nc2ccc(S(=O)(=O)N3CCOCC3)cc12	7	0.4	0.9	60*	0.05
CCC(C)N(C(=O)COC(=O)c1[nH]c(C)c(C(C)=O)c1C)C1CCS(=O)(=O)C1 (stereo not drawn)	-9	1.1	1.1	-10	0.32
CCOc1ccc(CN(C(=O)c2oc3cc(C)ccc3c2C)C2CCS(=O)(=O)C2)cc1 (stereo not drawn)	73*	0.1	0.3	87*	-1.6
Cc1cc(C)c(NC(=O)CN(c2ccccc2)S(=O)(=O)N(C)C)c(C)c1	42	0.7	0.6	31	-0.5
COc1ccc(N2CCN(C(c3cc(OC)ccc3OC)c3nnnn3CC3CCCO3)CC2)cc1 (stereo not drawn)	.	.	.	.	-0.33
N#CC1=C(SCC(=O)c2ccc(Cl)cc2)NC2=C(C(=O)CCC2)C1c1ccco1 (stereo not drawn)	99*	0	0	97*	-1.7
COc1ccccc1N(Cc1cc2cccc(C)c2[nH]c1=O)C(=O)C(C)C	20	0.6	0.8	38	-1.8
COc1cccc2sc(Nc3nnc(-c4cccs4)o3)nc12	-11	1	1.1	3	-5.6*
Cc1cccc(NC(=O)CN2C(=O)NC(C)(c3ccc4c(c3)OCO4)C2=O)c1 (stereo not drawn)	27	0.3	0.7	67*	-1.8
O=C(Nc1ccc(N2CCN(C(=O)c3ccco3)CC2)c(Cl)c1)c1c(F)c(F)c(F)c(F)c1F	68*	0.3	0.3	73*	-1.4
Cc1ccc2c(Cl)cc(Cl)c(OCC(=O)Nc3cc(C)on3)c2n1	50*	1.9	0.5	-89	-0.17
CC1(C)Cc2c(sc(/N=C/N3CCCC3)c2C#N)C(C)(C)N1	.	.	.	.	0.8
CNC(=O)CN(c1ccc(C(C)C)cc1)S(C)(=O)=O	61*	1.1	0.4	-10	0.38
C=CCn1c(Cc2cccs2)nnc1SCC(=O)NCc1ccco1	32	0.3	0.7	65*	-0.85
CCCn1c(=O)c(C(=O)Nc2nnc(CC)s2)c(O)c2ccccc21	-12	0.8	1.1	17	.
COc1ccc(CNC(=O)C(c2ccco2)N(C(=O)c2csnn2)c2cccc(C)c2C)cc1 (stereo not drawn)	.	.	.	.	-0.72
CCOC(=O)c1c(C(F)(F)F)nc2ncccn12	0	1.1	1	-8	0.5
CCCc1cc(=O)[nH]c(SCC(=O)N(Cc2ccccc2)C(C)C)n1	68*	0.2	0.3	85*	0.85
CCN1C(=O)c2cccc3c(S(=O)(=O)NCc4cccnc4)ccc1c23	2	0.8	1	20	0.49
c1cncc(C(c2nnnn2C2CCCC2)N2CCCC2)c1 (stereo not drawn)	-5	0.9	1	7	0.64
COc1ccccc1N1CCN(C(=O)COc2ccc(C)cc2Br)CC1	50	0.9	0.5	9	-3.4
COc1ccc(OC)c(C(=O)c2coc3ccc(OCC(=O)O)cc23)c1	4	0.9	1	5	-0.35
SMILES	CYP2C19 inhib	CYP2C9 activ	CYP2C19 activ	CYP2C9 inhib	Cav32 inh
Cc1ccc(S(=O)(=O)Nc2cccc3ncccc23)s1	45	2.5*	0.6	-154	-1.3
CCOC(=O)c1ccc(Oc2nc(NC(C)(C)C)nc(N(C)C)n2)cc1	84*	0.1	0.2	88*	-7.1*
CCCCCn1c(N2CCOCC2)nc2c1c(=O)n(CC(N)=O)c(=O)n2C	-11	1.1	1.1	-8	-0.14
CCCCC(=O)NNC(=S)NC(=O)c1cccc([N+](=O)[O-])c1	7	0.7	0.9	25	-3.4
CCOc1ccc2c(c1)-c1c(ssc1=S)C(C)(C)N2	72*	0.3	0.3	72*	-2.4
COc1cccc(CNc2ccc(N3CCCCC3)cc2)c1OC	80*	2.5*	0.2	-150	.
COc1ccc2[nH]c3nc(SCc4nnc(-c5ccc(C)cc5)o4)nnc3c2c1	52*	0.3	0.5	72*	0.77
COc1cc([N+](=O)[O-])ccc1NC(=O)C[n+]1ccccc1C	5	0.9	0.9	8	0.38
O=S(=O)(c1ccc2c(c1)nc(COc1ccc(Cl)cc1)n2CC1CCCO1)N1CCOCC1 (stereo not drawn)	8	0.7	0.9	34	-1.7
CC(SC1=NCCS1)C(=O)Nc1nnc(-c2ccc(F)cc2)s1 (stereo not drawn)	3	0.9	1	6	-2.9
CCOc1ccc(C(=O)CSc2nnc(C3CC3)n2C)cc1	.	.	.	.	0.48
C#CCNC(=O)C1=C[C@@H](c2coc3ccccc3c2=O)C[C@@H](OCc2ccc(CO)cc2)O1	.	.	.	.	-2.4
O=S(=O)(c1ccc(C2CCCCC2)cc1)N1CCCC1	-2	0.8	1	22	-1
COC(=O)c1ccc(Nc2cc(C)nc(-c3ccccc3O)n2)cc1	21	0.4	0.8	59*	0.15
O=C(Oc1c(Cl)cc(Cl)c2cccnc12)N1CCCCC1	64*	0.5	0.4	54*	-0.35
O=C(Nc1ccc2c(c1)OCO2)c1ccc2nc[nH]c2c1	80*	0.4	0.2	56*	0.69
CC1CC(C)CN(C(=O)COC(=O)CNS(=O)(=O)/C=C/c2ccccc2)C1 (stereo not drawn)	10	1	0.9	0	-0.23
C/C(Cl)=C\Cn1c(NCCCn2ccnc2)nc2c1c(=O)n(C)c(=O)n2C	77*	0	0.2	100*	1.1
Nc1nnc(SCc2cccnc2)s1	-13	1.1	1.1	-13	0.23
Cc1cccc(C)c1NC(=O)C1(NC(=O)C2CCCN2C(=O)OC(C)(C)C)CCCCC1 (stereo not drawn)	-14	1.1	1.1	-12	0.47
COc1ccccc1CNc1ccc(N2CCCCC2)cc1	77*	0.8	0.2	24	-1.7
CCn1cc2c(c1-c1cccc(C)c1)c(=O)n(C)c(=O)n2C	15	1.1	0.8	-6	0.98
Cc1ccc(C(=O)/C=C/c2c[nH]c3ccccc23)cc1	68*	0.3	0.3	69*	-1.1

Assay outcomes from PubChem.
